Measurements published in PubChem BioAssay.
Several values for one entry are separate records, joined by “and”; a condition that tells them apart may be missing. Equal entries are not always repeated. Results filed as inconclusive are left out. Activity calls are given as the source filed them.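 Rule for the calls, unless noted: active = normalized viability below 100% at a tested concentration; inactive = the rest.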

How the values were obtained:
[1] = liver-stage malaria parasite growth inhibition, primary screen, cell-based, HepG2, luciferase luminescence, HepG2 viability (AID 624349; in the data active = parasite load remaining mostly below about 12%, no sharp cut-off; inactive = mostly above about 10%;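 note: 100% = mean of DMSO negative control wells on the same plate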); conditions: P. berghei liver stage in HepG2, luciferase luminescence, concentration not given here; parasite load remaining: stronger effect = lower value; viability: measured here: HepG2 viability without parasites
[2] = growth inhibition of DIPG glioma cells, dose response, cell-based, SU-DIPG-XVII, MIPE5.0, CellTiter-Glo, qHTS (AID 1347060; cut-off not given, nearly all actives have AC50 up to about 26 µM;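 for AC50: cells exposed to compound for 48 hours before viability readout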); conditions: SU-DIPG-XVII viability, CellTiter-Glo ATP luminescence
[3] = growth inhibition of DIPG glioma cells, dose response, cell-based, JHH-DIPG-1, MIPE4.0, CellTiter-Glo, qHTS (AID 1347062; cut-off not given, nearly all actives have AC50 up to about 27 µM;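 for AC50: cells exposed to compound for two days before readout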); conditions: JHH-DIPG-1 viability, CellTiter-Glo ATP luminescence
[4] = growth inhibition of DIPG glioma cells, dose response, cell-based, SU-DIPG-IV, MIPE4.0, CellTiter-Glo, qHTS (AID 1347063; cut-off not given, nearly all actives have AC50 up to about 30 µM;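 note: compound exposure lasted 48 hours before the viability readout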); conditions: SU-DIPG-IV viability, CellTiter-Glo ATP luminescence
[5] = growth inhibition of DIPG glioma cells, dose response, cell-based, SU-DIPG-XIII, MIPE5.0, CellTiter-Glo, qHTS (AID 1347064; cut-off not given, nearly all actives have AC50 up to about 23 µM;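 for AC50: cells exposed to compound for 48 hours before the viability read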); conditions: SU-DIPG-XIII viability, CellTiter-Glo ATP luminescence
[6] = viability loss in pontine glioma line – cell-based, SU-DIPG-XXV, MIPE5.0, CellTiter-Glo, qHTS, dose response (AID 1347065; cut-off not given, nearly all actives have AC50 up to about 26 µM;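 note: cells exposed to compound for 48 hours before ATP readout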); conditions: CellTiter-Glo ATP luminescence
[7] = JHH-DIPG-1 glioma cell viability, MIPE5.0 library, CellTiter-Glo luminescence, qHTS (AID 1347067; cut-off not given, nearly all actives have AC50 up to about 26 µM;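 note: cells exposed to compound for 48 hours before readout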); conditions: JHH-DIPG-1 glioma viability, CellTiter-Glo ATP luminescence
[8] = SU-DIPG-XXV glioma cell viability, MIPE5.0 library, qHTS (AID 1347068; cut-off not given, nearly all actives have IC50 up to about 30 µM;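 for IC50: cells exposed to compound for 48 hours before viability readout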)
[9] = sensitizers of A549 cells to miR-34 induction, primary screen, imaging, A549 dox-inducible miR-34, nuclei and caspase counts (AID 1347080;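 active = compounds whose cell count with miR-34 switched on is under 0.7 times the count with it off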); conditions: A549 miR-34 inducible, Hoechst nuclei count, 48 h
[10] = modifiers of HSF1 nuclear foci, imaging, Selleck Cancer Library (AID 1347162; in the data active = plate-normalised HSF1 focus index below about 0.46); conditions: human cells, at 10 µM; SSMD: measured here: HSF1 foci SSMD mean; cell count: measured here: cell number; plate-normalised HSF1 focus index: stronger effect = lower value
[11] = survival rescue of mitochondrial mutant cells in low glucose, primary screen, MELAS cybrids, Rieske KO mouse fibroblasts, CellTiter-Glo (AID 1508586;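 active = mean z-score across replicates of 1.96 or higher in either the MELAS or the Rieske mutant cell line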;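 note: z relative to plate mean and SD of compound and empty wells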)
[12] = ovarian cancer cell viability with rucaparib, profiling panel, oncology-focused library, rucaparib conditional (AID 1508598); conditions: patient-derived ovarian cancer cells, CellTiter-Glo viability, 144 h, stronger effect = lower value
[13] = SU-DIPG-VI glioma cell viability, MIPE4.0 library, CellTiter-Glo luminescence, qHTS (AID 1347066; cut-off not given, nearly all actives have AC50 up to about 30 µM;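 note: cells exposed to compound for 48 hours before readout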); conditions: CellTiter-Glo ATP luminescence
[14] = stronger effect = lower value, cell number ratio, induced over uninduced
[15] = measured here: relative caspase fold change +Dox/-Dox
[16] = measured here: total cells with miR-34 induction, stronger effect = lower value
[17] = measured here: total cells without miR-34 induction
[18] = MELAS cybrid survival, CellTiter-Glo 48 h, stronger effect = higher value
[19] = Rieske KO mouse fibroblast survival, CellTiter-Glo 72 h
[20] = at 0.000305 µM, OCI-C5x cells, with rucaparib 10 µM, 100% = cells with rucaparib alone
[21] = at 0.000305 µM, OCI-C5x cells, without rucaparib
[22] = at 0.000305 µM, OCI-P5x cells, with rucaparib 20 µM, 100% = cells with rucaparib alone
[23] = at 0.000305 µM, OCI-P5x cells, without rucaparib
[24] = at 0.00122 µM, OCI-C5x cells, with rucaparib 10 µM, 100% = cells with rucaparib alone
[25] = at 0.00122 µM, OCI-C5x cells, without rucaparib
[26] = at 0.00122 µM, OCI-P5x cells, with rucaparib 20 µM, 100% = cells with rucaparib alone
[27] = at 0.00122 µM, OCI-P5x cells, without rucaparib
[28] = at 0.00488 µM, OCI-C5x cells, with rucaparib 10 µM, 100% = cells with rucaparib alone
[29] = at 0.00488 µM, OCI-C5x cells, without rucaparib
[30] = at 0.00488 µM, OCI-P5x cells, with rucaparib 20 µM, 100% = cells with rucaparib alone
[31] = at 0.00488 µM, OCI-P5x cells, without rucaparib
[32] = at 0.0195 µM, OCI-C5x cells, with rucaparib 10 µM, 100% = cells with rucaparib alone
[33] = at 0.0195 µM, OCI-C5x cells, without rucaparib
[34] = at 0.0195 µM, OCI-P5x cells, with rucaparib 20 µM, 100% = cells with rucaparib alone
[35] = at 0.0195 µM, OCI-P5x cells, without rucaparib
[36] = at 0.0781 µM, OCI-C5x cells, with rucaparib 10 µM, 100% = cells with rucaparib alone
[37] = at 0.0781 µM, OCI-C5x cells, without rucaparib
[38] = at 0.0781 µM, OCI-P5x cells, with rucaparib 20 µM, 100% = cells with rucaparib alone
[39] = at 0.0781 µM, OCI-P5x cells, without rucaparib
[40] = at 0.313 µM, OCI-C5x cells, with rucaparib 10 µM, 100% = cells with rucaparib alone
[41] = at 0.313 µM, OCI-C5x cells, without rucaparib
[42] = at 0.313 µM, OCI-P5x cells, with rucaparib 20 µM, 100% = cells with rucaparib alone
[43] = at 0.313 µM, OCI-P5x cells, without rucaparib
[44] = at 1.25 µM, OCI-C5x cells, with rucaparib 10 µM, 100% = cells with rucaparib alone
[45] = at 1.25 µM, OCI-C5x cells, without rucaparib
[46] = at 1.25 µM, OCI-P5x cells, with rucaparib 20 µM, 100% = cells with rucaparib alone
[47] = at 1.25 µM, OCI-P5x cells, without rucaparib
[48] = at 5 µM, OCI-C5x cells, with rucaparib 10 µM, 100% = cells with rucaparib alone
[49] = at 5 µM, OCI-C5x cells, without rucaparib
[50] = at 5 µM, OCI-P5x cells, with rucaparib 20 µM, 100% = cells with rucaparib alone
[51] = at 5 µM, OCI-P5x cells, without rucaparib

O=C1NC(=O)/C(=C/c2ccc3c(c2)OC(F)(F)O3)S1
parasite load remaining [1]: 45.5% (inactive)
viability [1]: 93.8%
outcome [2]: inactive
outcome [3]: inactive
outcome [4]: inactive
outcome [5]: inactive
outcome [6]: inactive
outcome [7]: inactive
outcome [8]: inactive
fold change [9, 14]: 0.88 (inactive) and 0.952 (inactive)
fold change [9, 15]: 1.16 and 0.645
cell count [9, 16]: 8070 and 5980
cell count [9, 17]: 9160 and 6280

CCN(CC)CCCCNc1ncc2cc(-c3cc(OC)cc(OC)c3)c(NC(=O)NC(C)(C)C)nc2n1
AC50 [2]: 0.468 µM (active)
AC50 [3]: 26.4 µM (active)
AC50 [4]: 16.6 µM (active)
AC50 [5]: 0.372 µM (active)
AC50 [6]: 0.372 µM (active)
AC50 [7]: 16.6 µM (active)
IC50 [8]: 3.32 µM (active)
fold change [9, 14]: 0.886 (inactive) and 0.737 (inactive)
fold change [9, 15]: 1.64 and 1.42
cell count [9, 16]: 4880 and 4370
cell count [9, 17]: 5500 and 5930
SSMD [10]: -4.74
cell count [10]: 7260
plate-normalised HSF1 focus index [10]: 0.703 (inactive)
z-score [11, 18]: -0.712 (inactive)
z-score [11, 19]: 0.5
viability [12, 20]: 117% (inactive)
viability [12, 21]: 103% (inactive)
viability [12, 22]: 96.8% (active)
viability [12, 23]: 89.9% (active)
viability [12, 24]: 105% (inactive)
viability [12, 25]: 104% (inactive)
viability [12, 26]: 105% (inactive)
viability [12, 27]: 98.6% (active)
viability [12, 28]: 118% (inactive)
viability [12, 29]: 110% (inactive)
viability [12, 30]: 104% (inactive)
viability [12, 31]: 101% (inactive)
viability [12, 32]: 118% (inactive)
viability [12, 33]: 108% (inactive)
viability [12, 34]: 109% (inactive)
viability [12, 35]: 108% (inactive)
viability [12, 36]: 120% (inactive)
viability [12, 37]: 113% (inactive)
viability [12, 38]: 113% (inactive)
viability [12, 39]: 104% (inactive)
viability [12, 40]: 120% (inactive)
viability [12, 41]: 115% (inactive)
viability [12, 42]: 105% (inactive)
viability [12, 43]: 101% (inactive)
viability [12, 44]: 140% (inactive)
viability [12, 45]: 126% (inactive)
viability [12, 46]: 100% (inactive)
viability [12, 47]: 105% (inactive)
viability [12, 48]: 140% (inactive)
viability [12, 49]: 85.3% (active)
viability [12, 50]: 74.6% (active)
viability [12, 51]: 68.4% (active)

Cc1[nH]c(/C=C2\C(=O)Nc3ccc(S(=O)(=O)N(C)c4cccc(Cl)c4)cc32)c(C)c1C(=O)N1CCN(C)CC1
parasite load remaining [1]: 38.5% (inactive)
viability [1]: 69.6%
AC50 [2]: 9.34 µM (active)
AC50 [3]: 20.9 µM (active)
AC50 [4]: 23.5 µM (active)
AC50 [5]: 7.42 µM (active)
AC50 [6]: 7.42 µM (active)
AC50 [13]: 11.8 µM (active)
AC50 [7]: 8.33 µM (active)
SSMD [10]: 1.63
cell count [10]: 7040
plate-normalised HSF1 focus index [10]: 1.1 (inactive)

CCCCC(C)(C)[C@H](O)/C=C/[C@H]1[C@H](O)CC(=O)[C@@H]1C/C=C\CCCC(=O)O
AC50 [2]: 13.2 µM (active)
outcome [3]: inactive
outcome [4]: inactive
AC50 [5]: 14.8 µM (active)
AC50 [6]: 14.8 µM (active)
AC50 [13]: 18.7 µM (active)
AC50 [7]: 14.8 µM (active)
outcome [8]: inactive
fold change [9, 14]: 1.01 (inactive) and 0.939 (inactive)
fold change [9, 15]: 1.62 and 1.28
cell count [9, 16]: 6230 and 5490
cell count [9, 17]: 6170 and 5850

CC(C)(C)c1cnc(CSc2cnc(NC(=O)C3CCNCC3)s2)o1
AC50 [2]: 0.118 µM (active)
AC50 [3]: 0.166 µM (active)
AC50 [4]: 0.264 µM (active)
AC50 [5]: 0.833 µM (active)
AC50 [6]: 0.742 µM (active)
AC50 [7]: 1.18 µM (active)
IC50 [8]: 0.934 µM (active)
fold change [9, 14]: 0.966 (inactive)
fold change [9, 15]: 1.56
cell count [9, 16]: 1470
cell count [9, 17]: 1520
SSMD [10]: 0.418
cell count [10]: 7130
plate-normalised HSF1 focus index [10]: 1.03 (inactive)
z-score [11, 18]: 0.429 (inactive)
z-score [11, 19]: -1.89
viability [12, 20]: 114% (inactive)
viability [12, 21]: 105% (inactive)
viability [12, 22]: 112% (inactive)
viability [12, 23]: 111% (inactive)
viability [12, 24]: 108% (inactive)
viability [12, 25]: 104% (inactive)
viability [12, 26]: 103% (inactive)
viability [12, 27]: 106% (inactive)
viability [12, 28]: 100% (active)
viability [12, 29]: 103% (inactive)
viability [12, 30]: 110% (inactive)
viability [12, 31]: 104% (inactive)
viability [12, 32]: 108% (inactive)
viability [12, 33]: 98.5% (active)
viability [12, 34]: 105% (inactive)
viability [12, 35]: 110% (inactive)
viability [12, 36]: 108% (inactive)
viability [12, 37]: 100% (active)
viability [12, 38]: 101% (inactive)
viability [12, 39]: 104% (inactive)
viability [12, 40]: 94.4% (active)
viability [12, 41]: 97% (active)
viability [12, 42]: 95.6% (active)
viability [12, 43]: 85.8% (active)
viability [12, 44]: 9.76% (active)
viability [12, 45]: 9.99% (active)
viability [12, 46]: 22.5% (active)
viability [12, 47]: 14% (active)
viability [12, 48]: 12% (active)
viability [12, 49]: 10.8% (active)
viability [12, 50]: 20.3% (active)
viability [12, 51]: 11% (active)

NC1(c2ccc(-c3nc4ccn5c(=O)[nH]nc5c4cc3-c3ccccc3)cc2)CCC1
AC50 [2]: 16.6 µM (active)
AC50 [3]: 23.5 µM (active)
AC50 [4]: 14.8 µM (active)
AC50 [5]: 6.61 µM (active)
AC50 [6]: 1.86 µM (active)
AC50 [7]: 6.61 µM (active)
IC50 [8]: 18.6 µM (active)
fold change [9, 14]: 0.999 (inactive)
fold change [9, 15]: 1.72
cell count [9, 16]: 4130
cell count [9, 17]: 4140
SSMD [10]: 3.02
cell count [10]: 6650
plate-normalised HSF1 focus index [10]: 1.19 (inactive)
z-score [11, 18]: -0.154 (inactive)
z-score [11, 19]: -0.0056
viability [12, 20]: 119% (inactive)
viability [12, 21]: 118% (inactive)
viability [12, 22]: 117% (inactive)
viability [12, 23]: 108% (inactive)
viability [12, 24]: 119% (inactive)
viability [12, 25]: 126% (inactive)
viability [12, 26]: 102% (inactive)
viability [12, 27]: 112% (inactive)
viability [12, 28]: 111% (inactive)
viability [12, 29]: 129% (inactive)
viability [12, 30]: 103% (inactive)
viability [12, 31]: 106% (inactive)
viability [12, 32]: 110% (inactive)
viability [12, 33]: 119% (inactive)
